TDP1 block = qHTS Assay for Inhibitors of Tyrosyl-DNA Phosphodiesterase (TDP1); recombinant TDP1, AlphaScreen DNA substrate cleavage; Potency, µM (top dose mostly 130 µM), for the others: at the top dose activity change, negative = inhibition, actives largely listed as inhibitors; actives 0.28% (n = 350,000); AID 485290, 2010; note: potency is the fitted concentration of half-maximal effect; % is set by controls: 0 for no effect and ±100 for the full control effect; nearly all actives have a fitted effect of over 40% in size
Target sequence (Q9NUW8 whole entry, looked up): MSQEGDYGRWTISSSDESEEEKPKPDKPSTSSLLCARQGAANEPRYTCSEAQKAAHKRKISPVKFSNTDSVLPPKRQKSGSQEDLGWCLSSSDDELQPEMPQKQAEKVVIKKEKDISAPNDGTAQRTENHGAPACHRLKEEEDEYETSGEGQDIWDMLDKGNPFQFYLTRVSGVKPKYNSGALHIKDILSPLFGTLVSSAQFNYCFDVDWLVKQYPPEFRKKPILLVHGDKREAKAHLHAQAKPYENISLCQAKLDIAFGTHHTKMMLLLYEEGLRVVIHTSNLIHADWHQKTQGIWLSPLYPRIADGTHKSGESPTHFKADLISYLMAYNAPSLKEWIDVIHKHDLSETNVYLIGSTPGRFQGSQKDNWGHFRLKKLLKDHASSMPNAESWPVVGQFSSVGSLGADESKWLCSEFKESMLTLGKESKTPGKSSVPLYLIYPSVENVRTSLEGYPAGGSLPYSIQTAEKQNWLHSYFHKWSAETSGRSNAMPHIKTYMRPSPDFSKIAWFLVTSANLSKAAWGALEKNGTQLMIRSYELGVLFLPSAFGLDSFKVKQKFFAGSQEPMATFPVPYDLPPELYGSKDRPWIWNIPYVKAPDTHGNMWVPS
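AlphaScreen read-out: signal falls as enzyme removes the 3' tyrosine-FITC from a 5'-biotinylated DNA oligo (15 nM, 5 min, RT). Enzyme was E. coli-made recombinant Tdp1 at 1 nM, exposed to compound for 15 min beforehand; beads 10 ug/ml, 10 min.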
TDP1 cell CPT = qHTS for Inhibitors of human tyrosyl-DNA phosphodiesterase 1 (TDP1): qHTS in cells in presence of CPT | chicken DT40 Tdp1-/-;hTDP1 cells + 20 nM CPT, ATP luminescence, 48 h | Potency, µM (doses to about 46.2 µM), for the others: at the highest dose activity change, negative = growth inhibition, most hits filed as inhibitors | actives 12% (n = 420,000) | AID 686979, 2013; note: potency is the fitted concentration of half-maximal effect; % is set by controls: 0 for no effect and ±100 for the full control effect; nearly all actives have a fitted effect of over 55% in size
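Cell growth measured by CellTiter-Glo luminescence after a minimum 48 h, 37 C compound exposure with 20 nM CPT in Tdp1-knockout DT40 cells stably expressing hTDP1, seeded 400/well; qHTS titration format.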
TGFb SMAD3 inh = qHTS for Inhibitors of TGF-b; Potency, µM (top dose mostly 46.1 µM), for inactives: top-dose activity, negative = inhibition, most hits filed as inhibitors; HepG2 CAGA-GFP TGF-b/SMAD3 reporter, GFP fluorescence, 18 h; TGF-beta stimulated, 500 pg/mL final; AID 588855, 2011; actives 1.2% (n = 410,000); note: potency is the fitted concentration of half-maximal effect; % is set by controls: 0 for no effect and ±100 for the full control effect; nearly all actives have a fitted effect of over 65% in size
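Smad-responsive CAGA-GFP expression was quantified in HEPG2 cells exposed to compounds and 500 pg/mL final TGF-beta for 18 h at 37 degrees C; unstimulated wells defined full inhibition.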
HepG2 tox = qHTS for Inhibitors of TGF-b: Cytotox Counterscreen; HepG2 CAGA-GFP viability, ATP luminescence, 18 h; actives 0.76% (n = 410,000); Potency, µM (highest dose often 46.1 µM), for inactives: top-dose activity change, negative = cytotoxicity, most hits filed as cytotoxic; note: potency is the fitted concentration of half-maximal effect
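CellTiter-Glo luminescence gave cytotoxicity after 18 hours at 37 degrees C. The cells were HepG2 CAGA-GFP in 1% FBS DMEM, stimulated with 500 pg/mL TGF-beta after compound addition. %Activity was normalised to no-cell wells (complete cell-killing) and DMSO (no toxicity), and curves were fitted and classified.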
IL-1B inflam inh = qHTS for Inhibitors of Inflammasome Signaling: IL-1-beta AlphaLISA Primary Screen; THP-1 LPS/ATP IL-1B secretion, AlphaLISA, 16 h; stronger effect = lower value; activity change, % at 57.5 µM; actives 4.7% (n = 360,000); AID 743279, 2014; in the data active = activity change below about -50%; inconclusive = mostly about -30% to -49%; note: % is set by controls: 0 for no effect and ±100 for the full control effect
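THP-1 cells pretreated 1 hr with compounds (up to 57.5 uM final), then stimulated with LPS (250 ng/mL final) plus ATP (1.25 mM final); secreted IL-1B measured by AlphaLISA after 16 hr, decreased signal indicating inhibition.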
TDP1 cell noCPT = qHTS for Inhibitors of human tyrosyl-DNA phosphodiesterase 1 (TDP1): qHTS in cells in absence of CPT; DT40 Tdp1-/- hTDP1 cells, no CPT, ATP luminescence, 48 h; Potency, µM (series often up to 46.2 µM), for inactives: at the highest dose activity change, negative = growth inhibition, usual class: inhibitors; actives 15% (n = 420,000); note: potency is the fitted concentration of half-maximal effect; % is set by controls: 0 for no effect and ±100 for the full control effect; nearly all actives have a fitted effect of over 55% in size
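DT40 Tdp1-/-;hTDP1 cells, no CPT (DMSO vehicle only), 400 cells/well; compounds pin-transferred; ≥48 hr, 37 °C; CellTiter-Glo 30 min RT dark, luminescence read.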
The depositor's hits bear a star; ? = inconclusive; nt = not tested or not shown; [ ] = dose if it differs, or a comment. Hits are enriched below; roughly 19% of the tested compounds scored in any of these assays. Unless noted, calls come from the whole dose curve; as a rule, active = well fitted curve in the direction sought with a large enough effect; inconclusive = small, poorly fitted or top-dose-only effect, or another doubt; inactive = no such curve, though single readings can be large; an effect the other way counts as inactive or inconclusive.

SMILES	TDP1 block	TDP1 cell CPT	TGFb SMAD3 inh	HepG2 tox	IL-1B inflam inh	TDP1 cell noCPT
Cc1ccccc1NC(=O)c1snc2c(=O)[nH]cnc12	-1.2%	nt	nt	nt	nt	nt
C=CCc1ccccc1OCC(=O)NNC(=S)NCc1ccccc1	5.7%	6.51µM*	?	7.1%	6.3	5.17µM*
COc1cccc(N2CC(NC(=O)C(c3ccccc3)c3ccccc3)CC2=O)c1 (stereo not drawn)	2.6%	?	?	-22.8%	nt	?
CCCN1/C(=C(\C#N)C2=NS(=O)(=O)c3ccccc32)N(C)c2ccccc21	nt	12.1%	-12.4%	10.0%	-6.5	1.0%
Cc1nc(N2CCCC2)ncc1C(=O)N1CCN(c2ccc(Cl)cc2)CC1	3.8%	?	?	-50.9%	nt	?
O=C(COc1ccc2oc3c(c2c1)CCCC3)Nc1ccc(Br)cc1	nt	14.6µM*	22.5%	-21.1%	nt	?
COc1ccc2[nH]c(=O)c(CN(C3CCCCC3)C(c3nnnn3Cc3ccco3)C(C)C)cc2c1 (stereo not drawn)	0.0%	11.6µM*	?	3.0%	-93.2*	?
CCN1CCN(Cc2nc3cc(NC(=O)c4cc(OC)c(OC)c(OC)c4)ccc3n2CC)CC1	4.7%	-19.2%	-5.8%	-25.9%	nt	-16.3%
Cc1ccc(CCNC(=O)c2c[nH]c3ccc(S(=O)(=O)Nc4ccc(C)cc4C)cc3c2=O)cc1	nt	?	?	-84.5%	nt	?
O=C(Nc1cc2c3c(c1)CC(=O)N3CCC2)C1CC1	nt	-4.8%	-21.6%	8.1%	22.9	5.1%
COc1cccc(NC(=O)c2ccc(CNS(=O)(=O)c3ccc4c(c3)C(C)(C)C(=O)N4C)cc2)c1	0.0%	?	-2.2%	-26.6%	nt	23.1µM*
COc1cc(C(=O)N2CCN(CC(O)COc3ccccc3)CC2)cc(OC)c1OC (stereo not drawn)	nt	10.2%	?	15.1%	6.2	-5.5%
CC(C)[C@H](NC(=O)N1CCn2c1nc1ccccc12)C(=O)NC1CCCCC1	-14.9%	-17.0%	-18.6%	-7.3%	6.5	2.7%
Cc1cc(NC(=O)CCCSc2nc(-c3ccco3)cc(C(F)(F)F)n2)n(-c2ccccc2)n1	4.7%	?	?	-9.2%	-27.1	20.6µM*
O=C(NCC1CC1(Cl)Cl)Nc1ccc(Cl)c(Cl)c1 (stereo not drawn)	0.5%	?	?	-38.0%	-95.0*	?
O=C(NCC1CC1)C1Cc2c(-c3ccc4c(c3)OCO4)ccnc2O1 (stereo not drawn)	nt	?	33.9%	1.6%	0.0	18.4µM*
O=C1c2ccccc2C(=O)N1CC(O)Cn1nnc2ccccc21 (stereo not drawn)	0.0%	1.1%	-1.2%	-4.1%	18.9	-0.8%
CCCC(=O)Nc1cc(OC)c(NC(=S)Nc2ccc(CC)cc2)cc1OC	nt	0.6%	-6.7%	-12.2%	-9.1	16.4µM*
CN(C)c1ccc(CNC(=O)C2CCN(S(=O)(=O)c3ccc4c(ccn4C)c3)CC2)cc1	6.5%	?	?	-16.3%	nt	?
COC(=O)c1sccc1S(=O)(=O)N1CCCC(N(C)CCc2ccccn2)C1 (stereo not drawn)	2.8%	2.5%	14.5%	-2.7%	15.7	-2.9%
Cc1ccc(S(=O)(=O)Nc2cccc(-c3ccc(N4CCCCC4)nn3)c2)s1	5.3%	?	?	0.4%	nt	?
COC(=O)NC(/C(C(=O)OC)=C(\C)NCc1ccccc1)c1ccc(Cl)cc1 (stereo not drawn)	9.0%[21 µM]	nt	nt	nt	nt	nt
CC(=O)Nc1c(C)nn(-c2ccccc2)c1N1CCC(C(=O)NCc2ccc(F)cc2)CC1	2.7%	-22.0%	1.9%	3.9%	nt	-7.0%
CN(C)CCNC(=S)Nc1ccc(Cl)cc1	-2.6%	-4.2%	0.7%	-31.0%	12.5	-9.1%
O=C(NCc1ccc(Cl)cc1)c1ccc(CSc2nc3ccncc3[nH]2)cc1	nt	?	?	-19.4%	-74.1*	?
SMILES	TDP1 block	TDP1 cell CPT	TGFb SMAD3 inh	HepG2 tox	IL-1B inflam inh	TDP1 cell noCPT
CCNC(=O)[C@H]1O[C@H](n2cnc3c(N)nc(NCCc4ccc(CCC(=O)O)cc4)nc32)[C@@H](O)[C@@H]1O	-2.4%	0.2%	nt	nt	nt	?
Cc1cc(-c2c(C)[nH]n(-c3ccccc3)c2=O)n[nH]1	12.0%	2.91µM*	-6.4%	-12.2%	-2.4	4.11µM*
COc1cc(NC(=O)C/C(C)=N/NC(=O)c2ccccn2)c(OC)cc1Cl	11.0%	5.1%	-22.3%	-22.3%	-59.3*	-3.6%
COc1ccc(CNC(=O)Cc2ccc(NC(=O)N3CCCCc4ccccc43)cc2)cc1	8.4%	?	9.5%	0.9%	nt	23.1µM*
CCc1ccccc1NC(=O)Nc1ccc2c(c1)N(CC)C(=O)c1ccccc1S2	5.7%	8.2µM*	11.2µM*	-33.7%	nt	14.6µM*
O=C(NCCC1CCCCN1S(=O)(=O)c1ccccc1)C(=O)NCc1ccccc1 (stereo not drawn)	0.1%	?	2.3%	-10.3%	-0.5	?
CC(Oc1ccccc1)C(=O)Nc1ccccc1C(=O)OCc1cc(=O)n2nc(C(C)C)sc2n1 (stereo not drawn)	6.2%	?	-1.3%	-0.8%	nt	20.6µM*
COc1ccccc1N(CC(=O)Nc1ccccc1)S(=O)(=O)c1cccs1	-0.1%	-23.0%	-2.2%	-17.2%	-4.7	?
CCC(C)NCCCCOc1ccc(Br)cc1 (stereo not drawn)	-2.7%	?	1.6%	18.1%	-26.4	16.4µM*
O=C1N/C(=C\c2nc3ccccc3s2)c2ccccc21	1.3%	nt	nt	nt	nt	nt
CCN(CC)CCn1c(-c2ccccc2)csc1=Nc1ccccc1	-4.8%[12.3 µM]	?	12.6µM*	-28.3%	nt	16.4µM*
O=C(COc1ccccc1CNCc1ccccc1)Nc1ccccc1	2.8%	?	-5.5%	-43.9%	-20.8	17.8µM*
CCCn1c(=N)n(CCOc2ccc(OC)cc2)c2ccccc21	0.0%	16.4µM*	-4.1%	-64.0%	-58.2*	18.4µM*

Screens deposited in PubChem BioAssay by National Center for Advancing Translational Sciences (NCATS).
